The record followed here is PubChem BioAssay AID2732 (Emory University Molecular Libraries Screening Center, 2010).

The term inhibition denotes the relative decrease from the control value, in per cent.

Molecules are shown by their SMILES. About 8,200 (3.7%) of roughly 220,000 compounds were called active.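 How the source made its calls: active means compounds that reduced the stress-induced luciferase reporter signal by more than about 70% of percent inhibition (limit read from the data); inactive means the rest.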 Shown is part of a subset that was picked to be rich in actives.

A short description of the experiment: blockers of ER-stress CHOP reporter expression – cell-based, unfolded protein response, luciferase reporter, primary screen (AID 2732).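 Further: 0% = tunicamycin plus vehicle and 100% = wells without tunicamycin.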 The settings on record: CHO-K1 CHOP-promoter luciferase, tunicamycin-induced, 15-18 h; at 10 µM; hits give high values. Background: Reporter assays use an easily measured gene product as a stand-in for the process of interest.
On to `CCc1ccc(NC(=O)N[C@H](C(=O)O)C(C)CC)cc1` (some centres undefined), for which the inhibition was -4.67% (inactive).

For `CC(C)(C)c1cc(NC(=O)NN2CCOCC2)nn1-c1c(Cl)cc(Cl)cc1Cl`, the inhibition is 11.2% (inactive).

As for `Cc1ccc(C)c2[nH]c(=O)c(CN(Cc3cccnc3)C(=S)NCc3ccco3)cc12`, the inhibition is 2.47% (inactive).

`CSCCC1NC2(C(=O)Nc3ccc(Cl)cc32)[C@@H]2C(=O)N(C3CCCC3)C(=O)[C@H]12` (some centres undefined): the inhibition was 85.7% (active).

As for `O=C(Nc1cccnc1)c1cccc(S(=O)(=O)N2CCCC2)c1`, the inhibition was 1.13% (inactive).

Turning to `O=c1c(-c2ccc3c(c2)OCCO3)c(C(F)(F)F)oc2cc(O)cc(O)c12`, the inhibition is 13.2% (inactive).

On to `COc1ccc(CCNC(=O)C2CC3Cn4c(nc5cc(C)c(C)cc54)C3N2C)cc1` (centres undefined), for which the inhibition was -11.2% (inactive).

In the case of `Cc1cc(NC(=O)CN2CCCC(C)C2)n(-c2nc3ccccc3s2)n1` (centres undefined), the inhibition was 52.1% (inactive).

In the case of `Cc1cc(C)nc(Nc2cc([N+](=O)[O-])ccc2C)n1`, the inhibition was 0.9% (inactive).

As to `Cc1cc(C(=O)Nc2c(C)n(C)n(-c3ccccc3)c2=O)cs1`, the inhibition is 23.5% (inactive).

With `Cc1cccc(NC(=O)Nc2nnc(-c3ccccc3)o2)c1`, the inhibition was -9.17% (inactive).

As to `COCCN(CCOC)S(=O)(=O)c1ccc(C(=O)Nc2nc3c(s2)CCc2ccccc2-3)cc1`, the inhibition was 82.3% (active).

As to `CCCc1ccc(-c2csc(NC(=O)Cc3cccs3)n2)cc1`, the inhibition is 12.1% (inactive).

Consider `FC(F)(F)c1nnc2ccc(N3CCN(c4ccccc4)CC3)nn12`, for which the inhibition was 49.9% (inactive).

In the case of `CC(C)c1nc(N2CCOCC2)c(C#N)c2c1COC(C)(C)C2`, the inhibition is 60.3% (inactive).

As to `Fc1ccc(Nc2nnns2)cc1`, the inhibition is 3.88% (inactive).

On to `Cn1c2ccc(F)cc2c2nnc(NN)nc21`, for which the inhibition was 13.9% (inactive).

Consider `Cc1ccsc1C(=O)OCC(=O)c1cc(C)n(CC2CCCO2)c1C` (centres undefined), for which the inhibition is 77.8% (active).

Regarding `Cc1cccc(-c2noc(-c3ccc(F)cc3)n2)c1`, the inhibition was 12% (inactive).

As for `S=c1[nH]nc(-c2cc(-c3ccsc3)n[nH]2)n1-c1ccccc1`, the inhibition was 0.59% (inactive).

As for `Cn1cc(S(=O)(=O)NC(c2ccccc2)c2ccccc2)c(=O)n(C)c1=O`, the inhibition was 9.19% (inactive).

With `O=C(Nc1ccccc1C(F)(F)F)N1CCCC1c1cccnc1` (centres undefined), the inhibition is 4.33% (inactive).

With `COc1c(O)cc2oc(-c3ccc(O)c(O)c3)cc(=O)c2c1O`, the inhibition is -13.9% (inactive).

Regarding `CCN(CC)CCn1c(N)c(S(=O)(=O)c2ccccc2)c2nc3ccccc3nc21`, the inhibition was -7.46% (inactive).

On to `CN(C)S(=O)(=O)c1ccc(NC(=O)COC(=O)c2n[nH]c3ccccc23)cc1`, for which the inhibition was 22.3% (inactive).

For the molecule `COc1cc(C=O)ccc1Oc1nnnn1-c1ccccc1`, the inhibition is 4.01% (inactive).

Turning to `Cc1cccc(N(C)C(=O)c2cc3c(=O)[nH]c4ccc(C)cc4c3s2)c1`, the inhibition is 80.4% (active).

In the case of `Cc1cc(-c2nc(C)c(-c3nnc(SCC(=O)Nc4ccccc4)n3C)s2)no1`, the inhibition is 5.16% (inactive).

As to `CCn1cc(C(=O)NCC2COc3ccccc3O2)c2cc(OC)c(OC)cc2c1=O` (centres undefined), the inhibition was 19.1% (inactive).

Turning to `COCc1cc(=O)oc2cc(NS(=O)(=O)c3ccc(C)cc3)ccc12`, the inhibition is 9.01% (inactive).

With `COc1cccc(C(=O)Nc2nc3ccc(S(C)(=O)=O)cc3s2)c1`, the inhibition is 8.18% (inactive).

For `CCOc1ccccc1N1CN(Cc2ccccc2)CNC1=S`, the inhibition is 3.01% (inactive).

Consider `CC(Oc1ccc(Cl)cc1)C(=O)OCC(=O)Nc1ncc(Cl)cc1Cl` (centres undefined), for which the inhibition was 2.69% (inactive).

`COc1ccc(CNC(=O)CCCn2nc(C)c([N+](=O)[O-])c2C)cc1`: the inhibition is 11.7% (inactive).

With `Cc1ccc(S(=O)(=O)N(C)CC(=O)NC2CCCC2)cc1`, the inhibition was 36.5% (inactive).

`CC(C)NC(=O)NNc1c(Cl)cncc1Cl`: the inhibition was 5.99% (inactive).

Take `Cc1ccc(C(=O)Cn2cc([N+](=O)[O-])nc2C)cc1`: the inhibition was 2.6% (inactive).

In the case of `Cc1c(C(=O)N(Cc2ccccc2)Cc2cccnc2)cnn1-c1ccc(F)cc1`, the inhibition was 0% (inactive).

On to `Cc1nn(Cc2ccc(Cl)cc2)c(Cl)c1/C=N/NC(=O)CNc1ccccc1F`, for which the inhibition is 96.1% (active).

Consider `CCOC(=O)CC1C(=O)NCCN1c1nc2c(C)cccn2c(=O)c1/C=C1\SC(=S)N(C(C)CC)C1=O` (centres undefined), for which the inhibition is 5.91% (inactive).

Regarding `Cc1ccc(CSc2nnc(-c3cnccn3)n2C)cc1`, the inhibition is -17.8% (inactive).

As to `O=C(Nc1ccc2c(c1)CCC2)c1cccc(S(=O)(=O)Nc2ccccc2Cl)c1`, the inhibition is 33.4% (inactive).

`Cc1ccc(-c2csc(-c3cc(C)on3)n2)cc1`: the inhibition is -14.2% (inactive).

Take `CCOC(=O)CSc1ccccn1`: the inhibition was -0.03% (inactive).

Regarding `Cn1ccc(NC(=O)Nc2ccc(Cl)cc2)n1`, the inhibition is -23.2% (inactive).

In the case of `CCOC(=O)CN(Cc1ccc(OC)c(OC)c1)S(=O)(=O)c1ccc(OC)cc1`, the inhibition was -1.05% (inactive).

With `CN(c1ccc(OCC(=O)NC2=NCCS2)cc1)S(=O)(=O)c1ccc(F)cc1`, the inhibition was -3.41% (inactive).

For the molecule `COc1ccccc1N1CCN(C(=O)CSc2ncnc3c2cnn3-c2ccc(C)c(C)c2)CC1`, the inhibition was -4.74% (inactive).

As to `C(=N\Nc1ccc2ccccc2n1)/c1ccc2c(c1)OCO2`, the inhibition is 71% (active).

Take `C/C(=N\Nc1cccc(C(=O)O)c1)c1ccc2c(c1)Nc1ccccc1S2`: the inhibition was -2.01% (inactive).

As to `Cc1ccc(-c2nn(C(C)(C)C)c3ncnc(N)c23)cc1`, the inhibition was 76.5% (active).

As to `Cc1cc(C(=O)OCC(=O)Nc2nccs2)c2ccccc2n1`, the inhibition is 23.3% (inactive).

Turning to `CCOC(=O)CN(C(=O)COc1nc(C)cc(C)c1C#N)c1ccc(Cl)cc1`, the inhibition was 23.1% (inactive).

As to `CCOC(=O)CN/C=C(\C#N)c1ccc(F)cc1`, the inhibition was -6.58% (inactive).

As to `CCOC(=O)c1[nH]c2c(c1-c1ccccc1)C(=O)CC(c1ccc(Cl)cc1)C2` (centres undefined), the inhibition was 80.8% (active).

Consider `COc1cc2[nH]c(=S)n(Cc3ccc(F)cc3)c(=O)c2cc1OC`, for which the inhibition was 90.9% (active).

For `O=C(c1cc(COc2c(F)cccc2F)on1)N1CCSCC1`, the inhibition is -22.2% (inactive).

As to `CC(=O)N1N=C(c2ccncc2)OC1(Cc1ccccc1)Cc1ccccc1`, the inhibition was -11.2% (inactive).

`NS(=O)(=O)c1ccc(CNC(=O)c2cnccn2)cc1`: the inhibition is -3.79% (inactive).

With `CC(C)(C)c1nc(NCC2CCCO2)c2nnn(Cc3ccccc3)c2n1` (centres undefined), the inhibition was 71.1% (active).

`O=[N+]([O-])c1cc(S(=O)(=O)CCCN2CCOCC2)ccc1F`: the inhibition is 97.8% (active).

With `CCN1/C(=C\c2ccc3ccccc3[n+]2CC)Sc2cc(C)ccc21`, the inhibition is 87.5% (active).

As for `CCOc1ccc(Cn2c(SCCCCC#N)nc3c2c(=O)n(C)c(=O)n3C)cc1OCC`, the inhibition is 17.3% (inactive).

Take `CCn1nccc1C(=O)Nc1ccc(Cl)c(Cl)c1`: the inhibition is 0.72% (inactive).
